The panel holds about 83,000 compounds, 20% with a hit somewhere; the sample as a whole holds those more often.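 Step 1: grow cells in 96-well plates. Step 2: add test compound at a single concentration. Step 3: incubate 48 h. Step 4: record percent growth.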 Active and inactive are the calls of the source. Rule for the calls: active = growth percent below 10; inactive = the rest.
System: HL-60(TB) leukemia
Test: NCI-60 one-dose screen, 48 h (100 = growth as untreated, 0 = no growth, -100 = all killed)
Conditions: 10 µM unless noted

Row | SMILES | growth
1 | O=C(Nc1ccccc1)NS(=O)(=O)c1c[nH]c(=S)[nH]c1=O | 77.8% (inactive)
2 | Cn1ncc2c(Sc3ccc(Cl)cc3)ncnc21 | 81.4% (inactive)
3 | CCCCCCNC(=O)Oc1ccc(/C(=C(\C)c2ccccc2)c2ccc(OCCN3CCCCC3)cc2)cc1 | 31.1% (inactive)
4 | NC(N)=NC(N)=NCCCc1ccco1 | 83.1% (inactive)
5 | COc1cc(C#N)cc(OC)c1OCCN(CCOc1c(OC)cc(C#N)cc1OC)S(=O)(=O)c1ccc(C)cc1 | 102% (inactive)
6 | CCCCCc1cc[n+](CC(=O)c2ccc([N+](=O)[O-])cc2)cc1 | 102% (inactive)
7 | COc1cc(-c2nc3ccccc3s2)ccc1OCc1nc2n(n1)S(=O)(=O)c1ccccc1N2c1ccccc1 | 16.2% (inactive)
8 | COc1ccccc1CNCCCN1C(=O)c2ccc3c4c(ccc(c24)C1=O)C(=O)N(CCCNCCCCNCCCN)C3=O | -54.4% (active)
9 | O=C(NOC[C@H](O)CO)c1ccc(F)c(F)c1Nc1ccc(I)cc1F | 6.7% (active)
10 | CCOc1ccc(NC(=O)c2ccoc2COc2ccccc2)cc1 | 100% (inactive)
11 | CCCCCCNC(=O)Nc1ncnc2c1ncn2-c1ccccc1 | 109% (inactive)
12 | NC[C@@H]1CCN(c2cc3c(cc2F)c(=O)n(N)c(=O)n3Cc2ccc(-c3ccccc3)cc2)C1 | 90.4% (inactive)
13 | COc1ccc(/C=C/C(=O)c2cccc(B(O)O)c2)cc1O | 4.3% (active)
14 | CCN(CC)CCCC(C)Nc1cnc(C(=O)Nc2ccc(Cl)c3cccnc23)cn1 (configuration not stated) | -63.3% (active)
15 | COc1cc(C=O)ccc1Oc1ccc([N+](=O)[O-])cc1[N+](=O)[O-] | 95.1% (inactive)
16 | CN(Cc1cnc2nc(N)nc(N)c2n1)c1ccc(C(=O)NC(CCC(=O)O)C(=O)O)cc1Br (configuration not stated) | 45.2% (inactive)
17 | CCN1C(=O)N(CC)C2C1NN=c1s/c(=C3\C(=O)N(CC(C)C)c4ccccc43)c(=O)n12 (configuration not stated) | -43.8% (active)
18 | N#Cc1cnc2cc(OC[C@@H](O)CO)c(NC(=O)C3CCCC3)cc2c1Nc1ccc(OCc2cccc(F)c2)c(Cl)c1 | -28.8% (active)
19 | CC1CN=C(c2cccc(-c3ccc(-c4ccccc4)o3)c2)N1 (configuration not stated) | -46.1% (active)

Row | SMILES | growth
20 | Cc1ccccc1-c1cc(Cc2ccccc2O)c(=O)[nH]n1 | 84.1% (inactive)
21 | CC(=O)n1nc(C(=O)OC(C)(C)C)c2cc(F)c(F)cc21 | 103% (inactive)
22 | CC(=[N-])N1CCC[C@@H](Nc2c3ccccc3nc3ccccc23)C1.[Cl][Pt].[NH-]CCC[NH-] | 17% (inactive)
23 | COc1ccc(/C=C2/C(=O)N=C3N2NC(c2ccccc2)=CN3c2ccccc2)cc1 | 101% (inactive)
24 | N#C/C(=C\c1ccc(Br)cc1)c1cc2ccccc2[nH]1 | 98.2% (inactive)
25 | CCN1C(=O)N(c2ccccc2)C2NC(=S)N(/N=C/C=C/c3ccccc3)C21 (configuration not stated) | -26.4% (active)
26 | O=C1C=CN2C(=O)CC=CC2[C@@H]1O (some centres not stated) | 98.1% (inactive)
27 | c1cc(CNC23CC4CC(CC(C4)C2)C3)cc(C[N+](Cc2cccc(CNC34CC5CC(CC(C5)C3)C4)c2)(Cc2cccc(CNC34CC5CC(CC(C5)C3)C4)c2)Cc2cccc(CNC34CC5CC(CC(C5)C3)C4)c2)c1 (configuration not stated) | -29.5% [42 µM] (active)
28 | COC(=O)[C@]12CC[C@@H](C)[C@H](C)[C@@H]1C1=CC[C@@H]3[C@@]4(C)C(C=O)=C[C@@](C)(COC(=O)c5ccco5)[C@@H]4[C@H](O)C[C@@]3(C)[C@]1(C)CC2 | -21.9% (active)
29 | CCCCCCC(=O)C(C)C | 101% (inactive)
30 | COc1cc(C(=O)N2CCN(c3ccccc3OC)CC2)c(N)cc1OCCCN1CCN(c2ccccc2OC)CC1 | 85.3% (inactive)
31 | COc1cc(C(=O)c2cc(C)c3[nH]c4ccc(O)cc4c3c2C)cc(OC)c1OC | -13.7% (active)
32 | COc1ccc(-c2nsc3c2NC(=O)CC3c2cccc(F)c2)cc1 (configuration not stated) | 39.2% (inactive)
33 | CCc1ccc(CCC(=O)Nc2ncc(Cc3ccc(Cl)cc3)s2)o1 | -39.6% (active)
34 | COc1ccc(-c2cc(=O)oc3c4c(ccc23)OCN(Cc2ccc(F)cc2)C4)cc1 | 47.9% (inactive)
35 | COC(=O)c1nc(-c2ccccc2)oc1S(=O)(=O)n1nc(C)cc1N | 7.17% (active)
36 | COc1nc2ccc(C)cc2cc1-c1nc2c(cnn2-c2ccc(Br)cc2)c(=O)[nH]1 | 23.7% (inactive)
37 | COc1ccc(-c2nc(Nc3ccc(-c4nc5ccccc5[nH]4)cc3)nc(N3CCOCC3)n2)cc1 | -46% (active)

From PubChem BioAssay (NCI)
